Experimental data from PubChem BioAssay.
Calls of active or inactive are those of the source. How the calls were made is not given here.

assay: Brca1-Bard1 BiLC signal decrease – luminescence, single concentration, counter-screen for Mdm2/MdmX interaction inhibitor project, confirmation (AID 504668); settings: Brca1/Bard1 bimolecular luciferase complementation counterscreen, at 8 µM, hits give high values

SMILES	inhibition
COC(=O)c1ccc(Sc2nnnn2-c2ccccc2)c([N+](=O)[O-])c1	23% (active)
Cn1nnnc1Sc1ncnc2scc(-c3cccc(S(C)(=O)=O)c3)c12	27.4% (active)
O=C(C[C@H]1C[C@H](C(=O)N2CCCCC2)[C@@]2(CCc3ccccc3)c3[nH]c4ccc(Cl)cc4c3CCN2C1=O)NCc1cccc(C(F)(F)F)c1	34% (active)
Cc1cc(C)c(S(=O)(=O)N2CCCCC2CCNC(=O)C(=O)NC2CC2)c(C)c1 (stereo not given)	25.4% (active)
Cc1ccc(S(=O)(=O)c2c(C)nn(C(C)(C)C)c2OC(=O)c2ccc(Br)o2)cc1	29.3% (active)
Cn1nccc1C(=O)N/N=C/c1c(O)ccc2ccccc12	31.1% (active)
CCc1nc(Nc2ccncc2)c2oc3ccccc3c2n1	31.6% (active)
Oc1ccccc1/C=N/Nc1nccnc1Cl	30.8% (active)
Cn1cccc1-c1cc(C(=O)N/N=C/c2cc(Br)ccc2O)[nH]n1	25.9% (active)
COc1ccc(O)c(/C=N/NC(=O)c2ccc(CSc3nc(C)cc(C)n3)cc2)c1	30.7% (active)
CCCCC(=O)NC(c1ccco1)c1cc(Cl)c2cccnc2c1O (stereo not given)	28.6% (active)
C=CC[n+]1c(/C=C2\C=Cc3cc(C)ccc3N2CC)ccc2ccccc21	28.5% (active)
CCCCC(=O)NC(c1ccc(N(C)C)cc1)c1ccc2cccnc2c1O (stereo not given)	23.7% (active)
O=C(CNc1ccc(F)cc1)N/N=C/c1c(O)ccc2ccccc12	27.9% (active)
CC(=O)NC(c1cccs1)c1cc(F)c2cccnc2c1O (stereo not given)	30.4% (active)
S=C(Nc1ccc(Cl)c(Cl)c1)NC1CCN(Cc2ccccc2)CC1	28.5% (active)
C=CCSc1nsc(NC(=O)Nc2ccc(F)cc2)n1	28% (active)
O=C1c2ccccc2NC(c2ccc(-c3ccc(Br)cc3)o2)N1O (stereo not given)	31% (active)
O=C(/C=C/c1ccc2ccccc2n1)N1CCN(S(=O)(=O)c2ccccc2F)CC1	25.5% (active)
COc1ccc2nc(NC(=O)/C=C/c3ccc4c(c3)OCO4)sc2c1	35.2% (active)

SMILES	inhibition
COc1ccc([N+](=O)[O-])cc1NC(=S)NC(NC(=O)C(c1ccccc1)c1ccccc1)C(Cl)(Cl)Cl (stereo not given)	29.2% (active)
Nc1nonc1-c1nc2ccccc2n1CC(=O)Nc1ccccc1	24.8% (active)
O=C(N/N=C/c1cc([N+](=O)[O-])ccc1N1CCNCC1)c1ccc([N+](=O)[O-])cc1	32.1% (active)
CCCCSc1nc(C)cc(SCC(=O)N/N=C/c2cccc(OC)c2O)n1	34.4% (active)
O=C(CCl)Nc1cccc(S(=O)(=O)N2CCCCCC2)c1	24% (active)
O=C(N/N=C(\c1ccccc1)c1cccnc1)c1cccc(F)c1	33.2% (active)
CCSc1nsc(NC(=O)Nc2cccc(F)c2)n1	26.2% (active)
CCn1c(SCc2c(Cl)cccc2Cl)nc2nc3c(cc2c1=O)CCCC3	35.8% (active)
N/C(=N\NC(=O)c1sccc1OCc1ccc(Cl)cc1Cl)c1ccccn1	35.1% (active)
COc1ccc(-c2oc3cc(OC)c(O)c(OC)c3c(=O)c2OC)cc1O	28.4% (active)
CCC(=O)Nc1cccc(C(=O)/C=C/c2ccccc2)c1	34.4% (active)
O=C(N/N=C(\Cc1ncc[nH]1)c1ccccc1)c1ccncc1	30.3% (active)
CC1=Nc2cc(C(=O)N3CCCC3)ccc2Sc2c(C)ccc(C)c21	23.1% (active)
CCCc1c(NC(=O)Nc2ccc(F)cc2)cnn1-c1ccccc1	29.3% (active)
C#CCOCCOCCOCCNc1nc(N2CCN(C(=O)CCCCCCCCCCNC(=O)Cn3cc(C[C@@H](C)O)nn3)CC2)nc(N2CCN(C(=O)CCCCCCCCCCNC(=O)[C@@H]([C@H](C)CC)n3cc(CCCCCN)nn3)CC2)n1	27.2% (active)
N#CC(c1ccc(Cl)cc1)c1ccc2c(C(F)(F)F)cc(C(F)(F)F)nc2n1 (stereo not given)	24% (active)
Cc1ccc(S(=O)(=O)CCc2nc3ccccc3n2CCC#N)cc1	32.2% (active)
COc1cccc(/C=C2\SC(=S)N(CCC(=O)NCCc3ccc(O)cc3)C2=O)c1	35.4% (active)
COc1cc(/C=C/[N+](=O)[O-])ccc1OCc1cccc(C(=O)O)c1	35.1% (active)
OC(c1cc(C(F)(F)F)nc2c(C(F)(F)F)cccc12)C1CCCCN1 (stereo not given)	35.8% (active)
